Results reported in the supplement of paper PMC10849652.
Targets with a hit are over-represented here; the source holds about 7,900 in all. About 0.6% of all pairs of compound and target were hits.

Compound: Cc1ncc(-c2ccnc(Nc3ccc(S(C)(=O)=O)cc3)n2)n1C(C)C
Assay: log2 fold change, soluble protein after heating vs DMSO (PISA); higher = thermal stabilisation; K562 cells, 10 uM, 30 min; active = over 0.2 and 3.5 SD of the protein, either way, in both replicates (recomputed)
Method in brief: (§1)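 K562 cells at 2×10^6 cells/mL were treated for 30 min with 10 μM compound, and aliquots were heated for 3 min over 48°C-58°C before pooling. Extraction used PBS with 0.5% NP-40 at 4°C, and soluble protein was the supernatant after 21,000xg for 90 min, measured by TMTpro 16plex LC-MS/MS with channel sums equalised. Thermal stability values, relative to control samples and from duplicates, are log2 fold changes.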

UniProt P41208, sequence (P41208 whole entry, looked up): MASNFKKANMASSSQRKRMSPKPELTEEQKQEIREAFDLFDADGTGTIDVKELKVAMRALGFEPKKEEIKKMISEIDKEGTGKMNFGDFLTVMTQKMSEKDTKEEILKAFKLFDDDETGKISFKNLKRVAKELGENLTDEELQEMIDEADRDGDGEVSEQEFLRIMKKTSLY
UniProt O75909, sequence (O75909 whole entry, looked up): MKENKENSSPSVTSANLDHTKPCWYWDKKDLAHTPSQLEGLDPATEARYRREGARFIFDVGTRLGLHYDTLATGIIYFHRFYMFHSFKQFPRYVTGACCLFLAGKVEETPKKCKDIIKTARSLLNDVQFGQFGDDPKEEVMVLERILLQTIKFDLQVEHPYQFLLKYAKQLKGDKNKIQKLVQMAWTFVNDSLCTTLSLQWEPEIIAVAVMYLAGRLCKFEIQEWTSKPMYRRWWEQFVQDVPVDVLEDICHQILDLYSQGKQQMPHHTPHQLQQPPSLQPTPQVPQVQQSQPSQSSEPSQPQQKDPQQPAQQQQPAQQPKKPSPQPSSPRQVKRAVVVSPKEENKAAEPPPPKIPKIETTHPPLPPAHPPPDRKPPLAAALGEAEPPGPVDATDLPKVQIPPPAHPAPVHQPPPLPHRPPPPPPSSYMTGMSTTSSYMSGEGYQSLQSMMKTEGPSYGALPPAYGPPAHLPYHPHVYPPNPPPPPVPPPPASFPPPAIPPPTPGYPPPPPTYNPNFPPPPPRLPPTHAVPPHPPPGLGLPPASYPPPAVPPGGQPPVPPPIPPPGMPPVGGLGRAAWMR
UniProt Q8N163, sequence (Q8N163 whole entry, looked up): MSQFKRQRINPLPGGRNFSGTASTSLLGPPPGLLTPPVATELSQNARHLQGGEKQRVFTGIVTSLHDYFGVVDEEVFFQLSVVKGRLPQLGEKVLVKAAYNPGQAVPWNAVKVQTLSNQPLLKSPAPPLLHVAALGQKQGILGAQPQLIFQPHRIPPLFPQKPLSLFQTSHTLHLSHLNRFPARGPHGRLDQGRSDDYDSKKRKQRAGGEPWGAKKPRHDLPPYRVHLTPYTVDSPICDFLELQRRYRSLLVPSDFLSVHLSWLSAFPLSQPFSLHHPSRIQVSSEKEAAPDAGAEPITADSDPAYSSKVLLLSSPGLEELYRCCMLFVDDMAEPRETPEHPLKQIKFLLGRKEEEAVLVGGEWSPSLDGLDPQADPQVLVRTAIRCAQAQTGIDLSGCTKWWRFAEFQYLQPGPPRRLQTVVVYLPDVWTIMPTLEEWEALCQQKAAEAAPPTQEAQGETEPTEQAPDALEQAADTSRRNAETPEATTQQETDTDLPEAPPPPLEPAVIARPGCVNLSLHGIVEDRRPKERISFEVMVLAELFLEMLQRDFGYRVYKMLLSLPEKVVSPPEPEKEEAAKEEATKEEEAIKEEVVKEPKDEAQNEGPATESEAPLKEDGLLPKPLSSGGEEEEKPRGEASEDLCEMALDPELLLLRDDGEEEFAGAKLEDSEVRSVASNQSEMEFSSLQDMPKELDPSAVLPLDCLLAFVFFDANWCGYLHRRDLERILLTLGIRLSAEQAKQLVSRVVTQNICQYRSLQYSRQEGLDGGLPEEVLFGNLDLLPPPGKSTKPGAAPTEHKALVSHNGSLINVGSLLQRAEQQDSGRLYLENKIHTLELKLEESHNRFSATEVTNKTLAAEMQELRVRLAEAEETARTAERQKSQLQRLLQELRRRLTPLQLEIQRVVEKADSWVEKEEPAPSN
UniProt P0C0L4, sequence (P0C0L4 whole entry, looked up): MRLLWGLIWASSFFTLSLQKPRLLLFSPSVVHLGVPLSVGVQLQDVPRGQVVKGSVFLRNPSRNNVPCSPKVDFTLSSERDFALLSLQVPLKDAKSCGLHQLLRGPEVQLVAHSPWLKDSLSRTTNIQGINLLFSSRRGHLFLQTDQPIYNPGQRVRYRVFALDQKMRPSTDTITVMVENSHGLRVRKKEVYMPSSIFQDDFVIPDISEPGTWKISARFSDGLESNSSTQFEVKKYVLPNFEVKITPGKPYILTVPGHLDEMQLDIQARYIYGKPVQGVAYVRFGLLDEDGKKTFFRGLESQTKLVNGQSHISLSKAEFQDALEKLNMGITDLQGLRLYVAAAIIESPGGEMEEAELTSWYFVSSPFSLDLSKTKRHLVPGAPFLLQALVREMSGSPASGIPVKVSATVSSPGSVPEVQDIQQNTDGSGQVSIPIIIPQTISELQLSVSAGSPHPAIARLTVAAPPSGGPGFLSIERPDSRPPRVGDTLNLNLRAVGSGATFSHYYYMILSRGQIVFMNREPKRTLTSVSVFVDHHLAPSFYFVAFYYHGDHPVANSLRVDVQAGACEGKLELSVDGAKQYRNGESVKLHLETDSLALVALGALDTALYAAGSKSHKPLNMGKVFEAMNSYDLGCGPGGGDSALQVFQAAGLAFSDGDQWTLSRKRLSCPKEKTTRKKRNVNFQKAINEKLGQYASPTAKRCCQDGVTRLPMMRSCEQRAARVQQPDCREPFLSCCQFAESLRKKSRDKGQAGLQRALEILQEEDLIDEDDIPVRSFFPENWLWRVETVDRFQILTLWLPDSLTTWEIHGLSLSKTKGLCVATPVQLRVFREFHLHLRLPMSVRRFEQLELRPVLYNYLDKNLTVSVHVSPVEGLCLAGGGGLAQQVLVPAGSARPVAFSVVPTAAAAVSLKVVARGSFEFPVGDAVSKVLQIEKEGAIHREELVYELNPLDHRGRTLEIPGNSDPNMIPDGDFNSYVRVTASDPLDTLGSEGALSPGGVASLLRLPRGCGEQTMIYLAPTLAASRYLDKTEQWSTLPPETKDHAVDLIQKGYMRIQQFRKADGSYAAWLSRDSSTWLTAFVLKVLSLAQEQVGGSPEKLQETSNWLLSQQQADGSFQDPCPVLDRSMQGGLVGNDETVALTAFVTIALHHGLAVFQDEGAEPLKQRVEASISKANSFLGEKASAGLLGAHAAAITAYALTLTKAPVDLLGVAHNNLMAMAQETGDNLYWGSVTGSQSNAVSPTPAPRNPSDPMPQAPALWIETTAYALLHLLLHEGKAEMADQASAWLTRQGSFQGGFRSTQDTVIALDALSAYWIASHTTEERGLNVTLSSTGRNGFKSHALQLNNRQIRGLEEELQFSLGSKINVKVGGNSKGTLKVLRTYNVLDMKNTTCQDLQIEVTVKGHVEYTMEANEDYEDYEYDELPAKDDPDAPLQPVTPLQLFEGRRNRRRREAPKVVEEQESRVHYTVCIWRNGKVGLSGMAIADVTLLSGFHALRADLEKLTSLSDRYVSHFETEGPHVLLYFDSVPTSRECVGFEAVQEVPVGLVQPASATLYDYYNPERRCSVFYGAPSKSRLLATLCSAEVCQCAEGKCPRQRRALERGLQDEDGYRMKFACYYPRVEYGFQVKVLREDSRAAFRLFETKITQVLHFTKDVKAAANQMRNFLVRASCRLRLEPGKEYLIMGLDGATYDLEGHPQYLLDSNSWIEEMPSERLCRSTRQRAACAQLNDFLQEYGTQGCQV
UniProt Q9NZN8, sequence (Q9NZN8 whole entry, looked up): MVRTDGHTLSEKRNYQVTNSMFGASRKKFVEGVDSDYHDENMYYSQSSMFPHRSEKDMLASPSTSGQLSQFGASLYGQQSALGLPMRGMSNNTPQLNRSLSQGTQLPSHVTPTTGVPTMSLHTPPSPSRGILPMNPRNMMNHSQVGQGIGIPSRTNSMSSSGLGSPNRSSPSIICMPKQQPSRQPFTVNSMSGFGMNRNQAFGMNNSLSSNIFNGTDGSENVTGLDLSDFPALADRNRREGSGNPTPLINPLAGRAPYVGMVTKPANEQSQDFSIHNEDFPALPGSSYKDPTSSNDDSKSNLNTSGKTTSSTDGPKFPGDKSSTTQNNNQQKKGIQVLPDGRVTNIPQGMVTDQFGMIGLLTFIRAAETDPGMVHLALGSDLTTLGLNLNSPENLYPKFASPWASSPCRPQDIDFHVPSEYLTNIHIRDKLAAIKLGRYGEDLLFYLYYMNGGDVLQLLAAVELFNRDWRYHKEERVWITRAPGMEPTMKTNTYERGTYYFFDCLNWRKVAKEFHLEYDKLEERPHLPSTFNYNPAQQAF
UniProt P51790, sequence (P51790 whole entry, looked up): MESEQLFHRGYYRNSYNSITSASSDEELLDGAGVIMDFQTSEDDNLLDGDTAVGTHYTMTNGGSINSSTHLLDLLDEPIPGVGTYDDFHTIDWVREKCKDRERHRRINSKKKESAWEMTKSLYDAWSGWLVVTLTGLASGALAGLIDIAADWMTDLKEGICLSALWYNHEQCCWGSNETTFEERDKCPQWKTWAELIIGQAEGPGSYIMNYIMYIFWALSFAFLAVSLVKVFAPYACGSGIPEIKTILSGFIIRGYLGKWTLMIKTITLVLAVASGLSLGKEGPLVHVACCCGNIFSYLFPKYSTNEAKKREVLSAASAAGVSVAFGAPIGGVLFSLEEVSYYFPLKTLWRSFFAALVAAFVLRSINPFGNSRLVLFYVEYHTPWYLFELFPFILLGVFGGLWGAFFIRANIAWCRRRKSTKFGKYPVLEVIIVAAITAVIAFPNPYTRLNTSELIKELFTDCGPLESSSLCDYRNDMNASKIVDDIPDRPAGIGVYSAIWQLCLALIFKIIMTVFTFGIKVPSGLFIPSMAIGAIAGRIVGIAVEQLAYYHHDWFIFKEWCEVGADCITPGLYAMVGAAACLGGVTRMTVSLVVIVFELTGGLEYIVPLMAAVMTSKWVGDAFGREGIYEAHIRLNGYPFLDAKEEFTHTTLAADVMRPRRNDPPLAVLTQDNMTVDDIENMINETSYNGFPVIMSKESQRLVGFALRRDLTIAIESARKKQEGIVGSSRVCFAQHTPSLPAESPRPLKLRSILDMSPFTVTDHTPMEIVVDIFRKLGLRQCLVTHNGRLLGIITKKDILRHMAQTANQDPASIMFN
UniProt P20674, sequence (P20674 whole entry, looked up): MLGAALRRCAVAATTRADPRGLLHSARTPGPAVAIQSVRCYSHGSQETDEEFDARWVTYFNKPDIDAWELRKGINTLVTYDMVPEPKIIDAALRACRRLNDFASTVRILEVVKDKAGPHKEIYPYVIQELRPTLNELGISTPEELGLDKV
UniProt P14854, sequence (P14854 whole entry, looked up): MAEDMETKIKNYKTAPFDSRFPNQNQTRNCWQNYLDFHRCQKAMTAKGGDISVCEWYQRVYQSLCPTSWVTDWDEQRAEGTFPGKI

Target | log2 fold change
CD151 (UniProt P48509) | 0.019 (inactive)
CBX1 (UniProt P83916) | -0.003 (inactive)
CHCHD2 (UniProt Q9Y6H1) | -0.086 (inactive)
CCNK isoform 4 (UniProt O75909) | -0.025 (inactive)
CBR1 (UniProt P16152) | 0.022 (inactive)
CASP2 (UniProt P42575) | 0.114 (inactive)
COCH (UniProt O43405) | -0.262 (inactive)
CTBS (UniProt Q01459) | -0.077 (inactive)
CDKN2AIP (UniProt Q9NXV6) | 0.015 (inactive)
CBS (UniProt P35520) | -0.003 (inactive)
COMT (UniProt P21964) | 0.009 (inactive)
CCDC9 (UniProt Q9Y3X0) | 0.028 (inactive)
CHD4 isoform 2 (UniProt Q14839) | -0.137 (inactive)
COX5A (UniProt P20674) | -0.067 (inactive)
CLCN3 (UniProt P51790) | -0.027 (inactive)
C4A (UniProt P0C0L4) | 0.217 (inactive)
CCAR2 isoform 2 (UniProt Q8N163) | -0.157 (inactive)
COPS4 (UniProt Q9BT78) | 0.007 (inactive)

Target | log2 fold change
CDK16 isoform 2 (UniProt Q00536) | 0.679 (active)
COPS3 (UniProt Q9UNS2) | -0.012 (inactive)
C4orf33 (UniProt Q8N1A6) | -0.1 (inactive)
COPS8 (UniProt Q99627) | 0.007 (inactive)
CDK5RAP3 isoform 4 (UniProt Q96JB5) | 0.054 (inactive)
CCZ1 (UniProt P86791) | -0.098 (inactive)
CSTF2 (UniProt P33240) | 0.047 (inactive)
COX6B1 (UniProt P14854) | -0.027 (inactive)
CNDP2 (UniProt Q96KP4) | -0.041 (inactive)
CPQ (UniProt Q9Y646) | -0.046 (inactive)
CA1 (UniProt P00915) | 0.011 (inactive)
CNN2 (UniProt Q99439) | 0.006 (inactive)
CSNK2A2 (UniProt P19784) | -0.019 (inactive)
CNOT2 (UniProt Q9NZN8) | 0.01 (inactive)
CRK (UniProt P46108) | 0.036 (inactive)
CETN2 (UniProt P41208) | -0.001 (inactive)
CPSF1 (UniProt Q10570) | -0.014 (inactive)
CSTF3 (UniProt Q12996) | 0.158 (inactive)

Compound: Cn1cc(-c2ccc3c(c2)CCN3C(=O)Cc2cccc(C(F)(F)F)c2)c2c(N)ncnc21
Assay: as above
Method in brief: as §1

Target | log2 fold change
CD151 (UniProt P48509) | 0.025 (inactive)
CBX1 (UniProt P83916) | -0.034 (inactive)
CHCHD2 (UniProt Q9Y6H1) | 0.116 (inactive)
CCNK isoform 4 (UniProt O75909) | -0.118 (inactive)
CBR1 (UniProt P16152) | 0.081 (inactive)
CASP2 (UniProt P42575) | 0.105 (inactive)
COCH (UniProt O43405) | -0.069 (inactive)
CTBS (UniProt Q01459) | -0.093 (inactive)
CDKN2AIP (UniProt Q9NXV6) | -0.049 (inactive)
CBS (UniProt P35520) | 0.079 (inactive)
COMT (UniProt P21964) | 0.073 (inactive)
CCDC9 (UniProt Q9Y3X0) | -0.046 (inactive)
CHD4 isoform 2 (UniProt Q14839) | -0.063 (inactive)
COX5A (UniProt P20674) | 0.109 (inactive)
CLCN3 (UniProt P51790) | 0.03 (inactive)
C4A (UniProt P0C0L4) | 0.163 (inactive)
CCAR2 isoform 2 (UniProt Q8N163) | -0.009 (inactive)
COPS4 (UniProt Q9BT78) | 0.031 (inactive)

Target | log2 fold change
CDK16 isoform 2 (UniProt Q00536) | -0.014 (inactive)
COPS3 (UniProt Q9UNS2) | 0.014 (inactive)
C4orf33 (UniProt Q8N1A6) | 0.056 (inactive)
COPS8 (UniProt Q99627) | 0.107 (inactive)
CDK5RAP3 isoform 4 (UniProt Q96JB5) | 0.008 (inactive)
CCZ1 (UniProt P86791) | 0.021 (inactive)
CSTF2 (UniProt P33240) | -0.011 (inactive)
COX6B1 (UniProt P14854) | 0.228 (inactive)
CNDP2 (UniProt Q96KP4) | 0.066 (inactive)
CPQ (UniProt Q9Y646) | 0.012 (inactive)
CA1 (UniProt P00915) | 0.029 (inactive)
CNN2 (UniProt Q99439) | 0.011 (inactive)
CSNK2A2 (UniProt P19784) | -0.009 (inactive)
CNOT2 (UniProt Q9NZN8) | -0.055 (inactive)
CRK (UniProt P46108) | -0.007 (inactive)
CETN2 (UniProt P41208) | -0.013 (inactive)
CPSF1 (UniProt Q10570) | -0.077 (inactive)
CSTF3 (UniProt Q12996) | -0.009 (inactive)
